Active and inactive are the calls of the source.
Assays:
[1] = test system: Plasmodium falciparum Sir2 (PF13_0152, Sir2A); assay: pfSir2 binders on small-molecule microarrays, primary screen, biochemical, small-molecule microarray, 635 nm fluorescence (AID 1098); settings: small-molecule microarray binding, fluorescence 635 nm; higher = more signal;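 further: score merges spot fluorescence intensity with its signal-to-noise ratio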
[2] = small-molecule microarray binders of probe aDKK1, primary screen, biochemical, biotinylated probe, 635/667 nm fluorescence (AID 1099); settings: higher = more signal;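 further: score merges 667nm spot fluorescence with signal to noise across triplicate slides; reference of the scale not given here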
[3] = small-molecule microarray binders of probe aCHRDL2, primary screen, biochemical, biotinylated probe, 635/667 nm fluorescence (AID 1100); settings: higher = more signal
[4] = splicing luciferase reporter signal modulators, primary screen, spliceosome inhibition project, cell-based, HEK293, splice +/- reporter (AID 1101); settings: luminescence, 24 h, higher = more signal, called active from +8 up or from −8 down;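 further: HEK293 cells carrying a splicing-competent luciferase reporter gene; test concentration not given here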
[5] = target: Fibroblast growth factor 10 (Homo sapiens) (UniProt O15520); assay: FGF10 binders on small-molecule microarrays, primary screen, biochemical, small-molecule microarray, 635 nm fluorescence (AID 1102); settings: FGF10 binding, fluorescence 635 nm, higher = more signal
[6] = test system: glycogen synthase kinase-3 (GSK3A per assay name; protocol says GSK3B); assay: GSK3 binders on small-molecule microarrays, primary screen, biochemical, small-molecule microarray, 635 nm fluorescence, GSK3A (AID 1103); settings: small-molecule microarray binding, fluorescence 635 nm; higher = more signal; further: the record names both GSK3A and GSK3B
[7] = target: Epidermal growth factor receptor (Homo sapiens) (UniProt P00533); assay: EGFR binders on small-molecule microarrays, primary screen, biochemical, small-molecule microarray, 635 nm fluorescence (AID 1104); settings: EGFR binding, higher = more signal;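 further: score merges 667 nm emission intensity with spot signal to noise over triplicate slides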
[8] = target: Follistatin-related protein 3 (Homo sapiens) (UniProt O95633); assay: FSTL3 binders on small-molecule microarrays, primary screen, biochemical, small-molecule microarray, 635 nm fluorescence (AID 1105); settings: FSTL3 binding, higher = more signal;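 further: score merges emission near 667 nm and signal to noise per printed spot across three slides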
[9] = target: Dickkopf-related protein 1 (Homo sapiens) (UniProt O94907); assay: DKK1 binders on small-molecule microarrays, primary screen, biochemical, small-molecule microarray, 635 nm fluorescence scan (AID 1106); settings: DKK1 binding, higher = more signal;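 further: score merges emission near 667 nm with signal to noise over three replicate slides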
[10] = test system: Inhibin beta A chain (activin A); assay: INHBA (activin A) binders on microarrays, primary screen, biochemical, small-molecule microarray, 635 nm fluorescence scan (AID 1107); settings: small-molecule microarray binding, higher = more signal;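 further: mouse activin A protein probed at 4.33 µg/mL on printed slides; score merges bound-protein fluorescence near 667 nm with spot signal-to-noise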

Chain of Epidermal growth factor receptor (Homo sapiens) (P00533 whole entry, looked up): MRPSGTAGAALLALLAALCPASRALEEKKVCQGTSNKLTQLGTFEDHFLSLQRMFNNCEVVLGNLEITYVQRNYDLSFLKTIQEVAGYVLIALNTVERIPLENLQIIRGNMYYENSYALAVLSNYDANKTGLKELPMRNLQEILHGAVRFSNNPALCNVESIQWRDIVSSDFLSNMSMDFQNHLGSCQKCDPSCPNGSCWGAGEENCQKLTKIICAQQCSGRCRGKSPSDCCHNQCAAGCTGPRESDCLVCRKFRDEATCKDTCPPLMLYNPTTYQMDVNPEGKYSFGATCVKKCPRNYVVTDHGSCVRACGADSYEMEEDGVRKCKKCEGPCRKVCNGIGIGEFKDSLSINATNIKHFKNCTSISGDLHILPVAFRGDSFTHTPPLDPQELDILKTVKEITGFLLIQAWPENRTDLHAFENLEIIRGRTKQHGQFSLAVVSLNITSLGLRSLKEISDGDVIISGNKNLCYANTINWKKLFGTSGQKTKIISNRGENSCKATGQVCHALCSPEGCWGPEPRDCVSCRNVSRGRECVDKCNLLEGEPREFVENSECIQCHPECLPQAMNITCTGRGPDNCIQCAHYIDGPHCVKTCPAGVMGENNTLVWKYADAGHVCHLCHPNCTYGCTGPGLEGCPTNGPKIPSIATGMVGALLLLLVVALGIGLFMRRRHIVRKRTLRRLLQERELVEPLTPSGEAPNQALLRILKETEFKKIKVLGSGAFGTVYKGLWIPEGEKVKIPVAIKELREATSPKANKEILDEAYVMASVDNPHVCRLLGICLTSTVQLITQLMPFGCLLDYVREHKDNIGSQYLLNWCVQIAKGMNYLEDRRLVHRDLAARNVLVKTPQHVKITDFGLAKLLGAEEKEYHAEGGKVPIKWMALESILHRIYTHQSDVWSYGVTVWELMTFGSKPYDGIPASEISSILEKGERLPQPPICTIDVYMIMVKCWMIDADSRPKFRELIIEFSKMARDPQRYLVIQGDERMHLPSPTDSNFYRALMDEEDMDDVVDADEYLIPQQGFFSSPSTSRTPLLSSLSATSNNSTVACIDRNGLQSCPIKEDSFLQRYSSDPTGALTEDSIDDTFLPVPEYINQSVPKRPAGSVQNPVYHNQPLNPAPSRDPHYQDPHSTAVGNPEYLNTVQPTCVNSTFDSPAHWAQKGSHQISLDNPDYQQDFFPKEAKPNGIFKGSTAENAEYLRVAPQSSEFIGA
Chain of Dickkopf-related protein 1 (Homo sapiens) (O94907 whole entry, looked up): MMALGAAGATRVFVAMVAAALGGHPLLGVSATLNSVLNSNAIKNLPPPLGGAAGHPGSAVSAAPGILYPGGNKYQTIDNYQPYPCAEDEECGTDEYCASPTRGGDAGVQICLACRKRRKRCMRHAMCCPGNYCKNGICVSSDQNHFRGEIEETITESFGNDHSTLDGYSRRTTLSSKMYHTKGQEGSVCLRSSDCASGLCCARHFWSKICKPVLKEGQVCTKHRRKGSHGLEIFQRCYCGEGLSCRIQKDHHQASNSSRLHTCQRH
Chain of Follistatin-related protein 3 (Homo sapiens) (O95633 whole entry, looked up): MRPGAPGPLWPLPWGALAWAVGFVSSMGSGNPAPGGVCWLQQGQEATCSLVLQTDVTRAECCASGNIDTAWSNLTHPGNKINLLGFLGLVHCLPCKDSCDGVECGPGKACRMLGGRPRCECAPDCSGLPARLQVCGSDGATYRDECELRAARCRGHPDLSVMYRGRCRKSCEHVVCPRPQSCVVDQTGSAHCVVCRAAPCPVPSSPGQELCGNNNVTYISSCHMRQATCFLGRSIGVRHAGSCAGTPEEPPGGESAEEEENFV
Chain of Fibroblast growth factor 10 (Homo sapiens) (O15520 whole entry, looked up): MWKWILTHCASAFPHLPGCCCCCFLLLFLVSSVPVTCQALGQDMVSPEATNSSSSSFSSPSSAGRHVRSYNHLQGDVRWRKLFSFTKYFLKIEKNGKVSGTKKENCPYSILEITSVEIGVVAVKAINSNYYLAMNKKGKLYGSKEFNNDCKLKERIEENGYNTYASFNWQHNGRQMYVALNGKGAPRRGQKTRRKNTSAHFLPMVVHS

| SMILES | composite z-score [1] | composite z-score [2] | composite z-score [3] | z-score [4] | composite z-score [5] | composite z-score [6] | composite z-score [7] | composite z-score [8] | composite z-score [9] | composite z-score [10] |
| --- | --- | --- | --- | --- | --- | --- | --- | --- | --- | --- |
| CO[C@@H]1COC(=O)[C@@H]2CCCN2C(=O)CC=C[C@@H](C)[C@H](OC)COC(=O)[C@@H]2CCCN2C(=O)CC=C[C@H]1C | 1.29 | -0.875 | -1.33 | -0.481 (inactive) | 0.546 | 0.171 | 0.992 | 1.19 | 1.27 | 1.43 |
| COCCCNC(=O)[C@@H]1c2ccccc2C(=O)N(CC23CC4CC(CC(C4)C2)C3)[C@H]1c1ccc(CO)cc1 | 0.0881 | 0.884 | 0.97 | -1.1 (inactive) | 0.37 | 0.623 | 0.215 | 0.296 | 0.427 | 0.911 |
| C#C[C@H](O[Si](C#Cc1ccccc1)(C(C)C)C(C)C)c1ccccc1 | 2.08 | -0.156 | 0.104 | -0.647 (inactive) | 0.0189 | -0.75 | -0.765 | -0.643 | -0.854 | 0.0677 |
| C=C[C@H](OC)[C@@H](OC(=O)Nc1ccc(SC)cc1)c1ccc(OC)c(O)c1 | 0.0729 | -0.276 | 0.241 | -1.84 (inactive) | -0.337 | -0.392 | -0.915 | -1.4 | -0.559 | -0.778 |
| O=C1O[C@H](c2ccccc2)[C@H](c2ccccc2)N2[C@H]1[C@@H](C(=O)Nc1nc3ccccc3s1)[C@]1(C(=O)Nc3ccc(C#CC4=CCCCC4)cc31)[C@H]2c1ccccc1OCCO | 1.51 | -0.0804 | -0.262 | -1.69 (inactive) | 1.14 | 1.02 | 0.516 | 1.27 | 0.574 | 0.345 |
| CN(C)C(=O)[C@@]1(Cc2ccccc2N=[N+]=[N-])N=C(c2ccc(OCCCO)cc2)O[C@H]1c1ccccc1CN=[N+]=[N-] | 1.68 | 1.22 | 1.3 | -0.636 (inactive) | 0.689 | 1.21 | 0.0256 | 0.482 | 0.4 | 0.676 |
| O=C(N1CCCCC1)[C@@]1(CCS(=O)(=O)c2ccccc2)N=C(c2ccc(OCCCO)cc2)O[C@H]1c1ccccc1 | 0.332 | 0.653 | 0.896 | -0.372 (inactive) | 1.27 | 0.811 | -0.162 | 0.598 | -0.42 | 0.356 |
| COc1ccc([Si](C)(C)[C@H]2[C@H](CCO)O[C@@]3(C(=O)N(Cc4ccccc4)c4ccc(N5C(=O)c6cccc7cccc5c67)cc43)[C@@H]2C)cc1 | 0.0883 | 0.153 | 0.633 | -1.1 (inactive) | -0.558 | -0.636 | -0.835 | -0.574 | -0.784 | 0.629 |
| CCCC=C(CCC)[C@@H](NS(=O)(=O)c1ccc(C(F)(F)F)cc1)c1ccc(-c2ccccc2)cc1 | 0.163 | 0.888 | 0.83 | -1.69 (inactive) | 1.13 | 0.72 | 0.201 | 0.38 | -0.112 | 0.835 |
| CC(C)(C)OC(=O)CC[C@]1(C(=O)NCCN2CCOCC2)N=C(c2ccc(OCCCO)cc2)O[C@H]1c1ccccc1CN=[N+]=[N-] | 0.639 | 0.626 | 0.777 | -1.59 (inactive) | -0.0042 | 0.813 | -0.243 | -0.49 | -0.663 | 0.82 |
| CC(C)CN1C(=O)[C@@]2(Cc3ccccc31)c1ccccc1C(=O)N(C1CCCCC1)[C@H]2c1ccc(CO)cc1 | -0.23 | 0.262 | 1.02 | -1.41 (inactive) | -0.706 | -1.24 | -0.894 | -1.34 | -1.66 | 0.977 |
| COc1ccc(NN2C(C(O)c3cc(OC)c(OC)c(OC)c3)C=CC3C(=O)N(C4CCCCC4)C(=O)C32)cc1 (stereo not given) | 0.573 | 1.16 | 1.31 | -0.617 (inactive) | 0.672 | 1.04 | -0.187 | 0.563 | -0.61 | 0.973 |
| COC(=O)C1=C(C)N(Cc2ccccc2)c2c(C(=O)OC)c(C(=O)OC)c(C(=O)OC)c(=O)n2[C@@H]1c1ccccc1 | 0.119 | -0.056 | -0.32 | -0.449 (inactive) | 0.583 | 0.37 | 0.12 | 0.287 | 0.436 | 0.16 |
| COc1ccc([Si](C)(C)[C@H]2[C@H](CCO)O[C@@]3(C(=O)N(Cc4ccc(N5CCCCC5=O)cc4)c4ccccc43)[C@@H]2C)cc1 | 1.36 | 0.175 | 0.37 | 1.23 (inactive) | 0.345 | 0.642 | 0.122 | 0.55 | 0.236 | 0.766 |
| C=CC[C@]1(C(=O)OC)N=C(c2ccc(OCCCO)cc2)O[C@H]1c1ccccc1CN=[N+]=[N-] | 0.212 | 1.21 | 1.44 | -1.4 (inactive) | -0.404 | -0.52 | -0.493 | -0.363 | -0.795 | 1.31 |
| O=C/C=C/c1ccccc1Cl | 1.67 | 0.265 | 0.405 | 0.0402 (inactive) | 0.0974 | -0.71 | -0.336 | -0.62 | -0.485 | 0.325 |
| O=[N+]([O-])c1ccc(C[n+]2ccc3ccc(O)cc3c2)o1 | 0.595 | 0.174 | -0.144 | -0.0287 (inactive) | 0.297 | 0.314 | 0.219 | 0.42 | 0.0242 | 0.618 |

| SMILES | composite z-score [1] | composite z-score [2] | composite z-score [3] | z-score [4] | composite z-score [5] | composite z-score [6] | composite z-score [7] | composite z-score [8] | composite z-score [9] | composite z-score [10] |
| --- | --- | --- | --- | --- | --- | --- | --- | --- | --- | --- |
| C=CCN1C(=O)[C@]2(O[C@H](CCn3cc(CCO)nn3)[C@@H]([Si](C)(C)c3ccc(OC)cc3)[C@@H]2C)c2cc(NC(=O)c3ccc(OC)cc3)ccc21 | 0.799 | 0.717 | 0.794 | 0.0559 (inactive) | 0.515 | 1.23 | 0.384 | 0.876 | 0.863 | 1.63 |
| C/C(=N\O)C(=O)NCCCCCNC(=O)OCc1ccccc1 | 0.807 | -0.186 | -0.472 | -0.508 (inactive) | 0.554 | 0.777 | 0.479 | 1.03 | 0.497 | 0.102 |
| CCC#CCN(Cc1ccccc1Br)[C@H](/C=C/c1ccccc1)[C@@H](O)Cc1ccccc1 | 0.193 | 0.0099 | 1.28 | -1.89 (inactive) | -0.89 | -0.688 | -1.53 | -1.81 | -1.6 | 1.05 |
| CN1CCC(CCCO)=CC1C1CC1 (stereo not given) | 0.537 | -0.499 | -0.896 | -1.18 (inactive) | 0.59 | 0.348 | 0.0647 | 0.0254 | 0.293 | 0.719 |
| O=C/C=C/c1ccc(/C=C/c2ccccc2)cc1 | -0.636 | -0.287 | 0.616 | -0.653 (inactive) | -0.77 | -0.386 | 0.193 | 0.233 | -0.278 | 1.47 |
| O=C(CS)NCCCCCNC(=O)[C@H]1C[C@H]2C(=O)N[C@@H](Cc3ccccc3)C(=O)N2[C@H]1c1ccc(O)cc1 | 1.26 | 0.27 | 0.299 | -0.876 (inactive) | 0.702 | 1.29 | 0.957 | 0.566 | 1.25 | 0.456 |
| COc1ccc(C(O)C2C=CC3C(=O)N(C)C(=O)C3N2N2CCCCC2)cc1OCc1ccccc1 (stereo not given) | 0.774 | 1.1 | 0.851 | 0.379 (inactive) | 0.26 | 0.636 | -0.001 | 0.371 | -0.622 | 0.986 |
| CO[C@H]1COC(=O)[C@@H](C)NC(=O)CC=C[C@@H](C)[C@H](OC)COC(=O)CC=C[C@@H]1C | -1.61 | -0.994 | -1.7 | -1.59 (inactive) | 0.518 | 0.442 | -0.805 | 1.34 | 1.2 | 1.62 |
| C[C@]1(C(=O)NCc2ccccc2)c2ccccc2C(=O)N(Cc2cc(C(F)(F)F)cc(C(F)(F)F)c2)[C@H]1c1ccc(CO)cc1 | 0.643 | 0.698 | 0.778 | -1.73 (inactive) | 0.894 | 1.18 | 0.123 | 0.439 | 0.419 | 0.856 |
| CC[C@@H]1C=C(C(=O)O)[C@H](c2ccccc2)N1S(=O)(=O)c1ccc([N+](=O)[O-])cc1 | 0.956 | -0.255 | 0.887 | -0.812 (inactive) | 0.0734 | 1.16 | -0.314 | 0.0657 | -0.538 | 0.781 |
| C=CCN1C(=O)[C@@]2(O[C@@H](CCn3cc([C@H](O)c4ccccc4)nn3)[C@H]([Si](C)(C)c3ccc(OC)cc3)[C@H]2C)c2cc(N3CCOC3=O)ccc21 | -0.412 | 0.16 | 0.338 | -2.62 (inactive) | 0.0752 | 0.472 | 0.135 | -0.0856 | 0.216 | 0.392 |
| O=C1O[C@H](c2ccccc2)[C@H](c2ccccc2)N2[C@H]1[C@@H](C(=O)NC[C@H](O)c1ccccc1)[C@]1(C(=O)Nc3ccc(C#CC4(O)CCCCCC4)cc31)[C@H]2c1ccc(OCCO)cc1 | 1.03 | 0.539 | 0.713 | -0.717 (inactive) | 0.599 | 0.563 | 0.0371 | 0.411 | 0.0407 | 0.0385 |
| O=C1c2ccccc2[C@](Cc2ccccc2I)(C(=O)NCC(F)(F)F)[C@H](c2ccc(CO)cc2)N1Cc1ccccc1C(F)(F)F | 0.795 | -0.582 | -0.243 | 0.133 (inactive) | 0.222 | 0.926 | 0.106 | 0.523 | 0.0221 | -0.33 |
| COc1ccc([Si](C)(C)[C@@H]2[C@@H](CCO)O[C@]3(C(=O)N(Cc4ccc(NC(=O)[C@H](C)O)cc4)c4ccccc43)[C@H]2C)cc1 | 1.3 | 0.305 | 0.161 | -4.19 (inactive) | 0.245 | 0.993 | 0.226 | 0.335 | 0.0302 | 0.316 |
| C=CCC(OC(C)=O)[C@@H]1[C@@H](N(Cc2ccc(-c3ccccc3)cc2)C(=O)c2ccc(C)cc2)c2cc(OCCCO)ccc2N1C(=O)c1ccc(-c2ccccc2)cc1 (stereo not given in full) | -0.151 | 0.434 | 0.536 | -2.28 (inactive) | 0.104 | -0.176 | -0.0222 | -0.023 | -0.0546 | 1.42 |
| CN(C)CCCC[C@@H]1NC(=O)[C@@H]2C[C@H](C(=O)O)[C@H](c3ccc(O)cc3)N2C1=O | 0.902 | -0.005 | -0.222 | -2.22 (inactive) | 0.857 | 1.21 | 0.737 | 0.928 | 1.68 | 0.293 |
